Results as given in ChEMBL document CHEMBL1157539, “Thousands of chemical starting points for antimalarial lead identification” (Nature, 2010).

Test system: Plasmodium falciparum
Assay: GSK_TCMDC: Inhibition of Plasmodium falciparum Dd2 in whole red blood cells, using parasite LDH activity as an index of growth. Test compounds present at 2uM
Type: functional

Structure (SMILES) | Inhibition
O=C(/C=C/c1ccc(Cl)c(Cl)c1)NCCCCN1CCCN(C(=O)Nc2cc(Cl)cc(Cl)c2)CC1 | 1%
Cc1ccc(F)c(CN2CCC(N3CC(c4ccccc4)(c4ccccc4)OC3=O)CC2)c1Cl | 89%
CN(C)CCNC(=O)c1ccc(-c2ccc3c(Nc4ccccc4)c(C(N)=O)cnc3c2)cc1 | 68%
COc1ccc(CNCCc2cccs2)cc1-c1ccc(OC)c(S(=O)(=O)NCCN2CCCC2)c1.O=C(O)C(F)(F)F | 19%
O=C(Nc1ccc(-c2cncc(NCCCN3CCCC3)c2)cc1)c1ccccc1 | 49%
CC(C)(C)c1nn(-c2ccccc2)c2[nH]c(=O)c(CNC3CCCC3)cc12 | 70%
O=C(/C=C/c1cccc(OC(F)(F)F)c1)NCCCCCN1CCC(c2c[nH]c3ccccc23)CC1 | 13%
O=C(Nc1ccc(N2CCC(Nc3ccccn3)CC2)cc1)c1cnc(Cl)c(Cl)c1.O=C(O)C(F)(F)F | 1%
c1ccc(Oc2ccc(Nc3ccnc4cc(-c5ccc(CNCCN6CCOCC6)o5)ccc34)cc2)cc1 | 99%
COC(=O)C(C)NCC(=O)c1ccccc1.Cl (configuration not stated) | 23%
CCOC(=O)NC1=NC(=N)N(OCc2ccc(Cl)c(Cl)c2)C(C)(C)N1 | 90%
CCCCCCNC(=O)C1Cc2c([nH]c3ccc(C)cc23)C2(CCN(CCc3ccccc3)CC2)N1 (configuration not stated) | 24%
CC1C(c2cccc(Cl)c2)OCC(C)(C)N1C(=O)CCN1CCCCC1.Cl (configuration not stated) | 5%
COc1cc(C2CCN(CCCCNC(=O)c3ccc(NC(=O)c4cc(C(F)(F)F)cc(C(F)(F)F)c4)cc3)CC2)ccc1OC(C)C | 100%
COCCCNC(=O)C1CCN(C(c2ccc(Cl)cc2)c2ccc(Cl)cc2)CC1 | 63%
CC(C)CC(=O)N1CCNC[C@@H]1C(=O)NCc1ccc(Cl)c(Cl)c1.O=C(O)C(F)(F)F | 16%
O=C(N[C@@H](Cc1ccccc1)C(=O)NCCN1CCCCC1)c1ccc(O)c(-c2cccc(C(F)(F)F)c2)c1 | 3%
Cn1nccc1C(=O)NCCNCc1ccc(-c2ccc(-c3nc4cc(C(F)(F)F)ccc4[nH]3)cc2)cc1.O=C(O)C(F)(F)F | 99%
Cc1ccc2c(c1[N+](=O)[O-])N=NCC2Oc1ccccc1 (configuration not stated) | 19%

Structure (SMILES) | Inhibition
Cl.O=c1nc(NCCCNCc2cc3c(Cl)cc(Cl)cc3[nH]2)[nH]c2ccccc12 | 4%
N#Cc1cccc(CN2CCCN(Cc3cccc(C(=O)Nc4ccc(Cl)cc4)c3)CC2)c1.O=C(O)C(F)(F)F | 9%
CCOc1ccc2[nH]c(C)cc(=NN=Cc3ccccc3F)c2c1 | 99%
COc1ccc(NC(=O)/C=C/c2ccccc2Cl)cc1OCCN1CCC(N2CCN(C)CC2)CC1 | 49%
CCN1CCCC(Nc2ccnc3cc4ccccc4cc23)C1 (configuration not stated) | 100%
Cc1cccc2nc(-c3ccc(-c4ccc(NC(=O)C(C)CN(C)C)cc4)cc3)[nH]c12 (configuration not stated) | 99%
CS(=O)(=O)CCCNCc1ccc(-c2cc3c(Nc4ccc(OCc5ccccc5)cc4)ncnc3cn2)o1 | 16%
CCOc1ccc(Cc2c(C)nc3nc(N)nc(N)c3c2C)cc1.Cl | 7%
Cc1cc(CNCC2CCC(CNCCCc3ccccc3)CC2)ccc1O (configuration not stated) | 0%
CCNc1cc(C(=O)N[C@@H](Cc2ccccc2)[C@H](O)CNC(C)(C)Cc2ccccc2)cc(N2CCCC2=O)c1.O=CO | 78%
Br.CCCCCCn1c2c(c(=N)c3c1CCC3)CCC2 | 83%
CC(C)CCn1c(Sc2ccc(C#N)c([N+](=O)[O-])c2)nnc1-c1ccccc1Cl | 38%
O=C(Cc1ccc(NC(=O)c2ccc(O)c(-c3ccc(Cl)c(Cl)c3)c2)cc1)NCCc1ccc(Cl)c(Cl)c1 | 88%
O=C(Nc1cccc(-c2nn3ccccc3c2-c2ccnc(Nc3cccc(-c4cnco4)c3)n2)c1)C1CCCCC1 | 99%
CCOc1ccccc1N1CCN(CCCNC(=O)/C(=C/C=C/c2cc3cc(Cl)c(Cl)cc3[nH]2)OC)CC1 | 93%
CCN(CC)CCN(Cc1ccc(-c2ccc(C(F)(F)F)cc2)cc1)C(=O)Cn1c(CCc2ccc(F)c(F)c2F)nc(=O)c2ccccc21.O=C(O)C(O)C(O)C(=O)O | 66%
CN(c1ccc2c(c1)nc(NCc1ccccc1)n2C)c1ccnc(Nc2ccc(CS(C)(=O)=O)cc2)n1.Cl | 69%
COc1cc2s/c(=N\C(=O)c3cccc([N+](=O)[O-])c3)n(C)c2cc1OC | 79%
